Among the data in PubChem BioAssay AID2732 (Emory University Molecular Libraries Screening Center, 2010) are inhibition values, retold here.

Screen size: about 220,000 compounds; about 8,200 (3.7%) were called active.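 Rule for the calls: active = compounds that reduced the stress-induced luciferase reporter signal by more than about 70% of percent inhibition (limit read from the data); inactive = the rest.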 This excerpt belongs to a sample that is enriched for actives.

A short description of the assay: inhibitors of CHOP promoter induction, primary screen, cell-based, unfolded protein response, luciferase reporter (AID 2732).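 Note: 0% = tunicamycin plus vehicle and 100% = wells without tunicamycin.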 Conditions: CHO-K1 CHOP-promoter luciferase, tunicamycin-induced, 15-18 h; at 10 µM; stronger effect = higher value.
A word on the inhibition: it is the change of the read-out against control, counted positive when it falls. On to `CC(=O)Nc1cccc([N+](=O)[O-])c1`, for which the inhibition is 13.9% (inactive). As to `CC1CCN(C(=O)c2ccc(CSc3ccc(Cl)cc3)cc2)CC1`, the inhibition was 80.3% (active). Take `COc1ccc(S(=O)(=O)Nc2c(C)n(C)n(-c3ccccc3)c2=O)cc1`: the inhibition is -21.7% (inactive).

For the molecule `Cc1ccc(S(=O)(=O)N(C)C)cc1NC(=O)COC(=O)c1c(C)noc1C`, the inhibition is 22.9% (inactive). In the case of `O=C(CCl)Nc1ccc(Sc2ccc(NC(=O)CCl)cc2)cc1`, the inhibition was 106% (active). Regarding `CCCCOc1ccc(-c2ncc(C(=O)OCC)c(N)n2)cc1`, the inhibition was 87.4% (active).

`Cc1ccc(S(=O)(=O)/N=C(/Nc2ccc3[nH]c(=O)[nH]c3c2)c2ccccc2)cc1`: the inhibition is -16.7% (inactive). The value for `C=CC(COCc1ccccc1)N(Cc1ccccc1)S(=O)(=O)c1ccccc1Br` (stereo not drawn) was 13.4% (inactive); that for `Cc1cc(C)nc(NC(=O)/C=C/c2ccc(Cl)cc2)n1` was 8.16% (inactive); that for `Cc1ccc(C(=O)Cn2cc([N+](=O)[O-])nc2C)cc1` was 2.6% (inactive). Regarding `c1ccc(C2c3[nH]c4ccccc4c3CCN2Cc2cccn2-c2cccnc2)nc1` (stereo not drawn), the inhibition was -19.1% (inactive). The figure for `CC(=O)N(OCc1ccc(OC(C)C)c(Cl)c1)C(C)=O` is -4.06% (inactive).

`O=[N+]([O-])c1ccc(N=Cc2c(O)ccc3ccccc23)cc1`: the inhibition was 28.1% (inactive). The value for `C/C=C/C(=O)Nc1ccc(N2CCN(c3ccc(C(F)(F)F)cn3)CC2)nc1` was 1.12% (inactive); that for `Cc1nc(SCC(=O)Nc2cc(C)on2)c2c(C)c(C)sc2n1` was 69.6% (inactive). The value for `CC1CC2C3CCC4=CC(=O)C=C[C@]4(C)[C@@]3(F)[C@@H](O)C[C@]2(C)[C@@]1(O)C(=O)CO` (stereo partly drawn) was 4.18% (inactive). The figure for `Cn1c(S(=O)(=O)O)nc2ccccc21` is 10.4% (inactive).

As to `CC12C(=O)N(c3ccccc3)C(=O)C1C(c1ccccc1)N1CCCN12` (stereo not drawn), the inhibition is 7.95% (inactive). Turning to `CCOc1ccc(N=C2NC(=O)S/C2=C\c2ccc(O)cc2)cc1`, the inhibition was 64.1% (inactive).

On to `Cc1ccc2c(c1)nnc1nnc(SCC(=O)O)n12`, for which the inhibition was 3.13% (inactive).

Regarding `S=c1[nH]nc(-c2cc(-c3ccccc3)n[nH]2)n1/N=C/c1c2ccccc2cc2ccccc12`, the inhibition was 74% (active). For the molecule `CCCNc1c(N)c(=O)c1=O`, the inhibition was 3.2% (inactive).

`CCOC(=O)c1c(C)[nH]c(=S)c(C#N)c1-c1ccccc1`: the inhibition is -25.2% (inactive). The figure for `CCCCCOc1ccc(/C=C/C(=O)NCCc2nc3ccccc3[nH]2)cc1OC` is 70.7% (active). Take `O=C(c1ccco1)N1CCN(CCOc2ccccc2)CC1`: the inhibition is 1.67% (inactive).

For `CN(c1ccc(OCC(=O)NC2=NCCS2)cc1)S(=O)(=O)c1ccc(F)cc1`, the inhibition was -3.41% (inactive). The value for `COc1ccc(NS(=O)(=O)c2ccc(Oc3c(C#N)cccc3C#N)cc2)cc1` was 54.8% (inactive).

In the case of `COc1ccc(F)cc1S(=O)(=O)N1CCCCC1`, the inhibition is 10.6% (inactive). For the molecule `CCOC(=O)c1sc(=S)n(-c2cccc(OC)c2)c1N`, the inhibition was 7.44% (inactive). The figure for `Cc1ccc(S(=O)(=O)/N=C(/Nc2ccccn2)c2ccc(Cl)cc2)cc1` is 14.2% (inactive). The figure for `Cc1cc(-c2n[nH]c(=S)n2/N=C/C(Br)=C/c2ccccc2)n[nH]1` is 106% (active); for `Cc1cc(C)c2[nH]c(=O)c(C(c3nnnn3Cc3ccc4c(c3)OCO4)N3CCCC3)cc2c1` (stereo not drawn) it is -5.25% (inactive); for `CCOC(=O)c1ccn(-c2nc(-c3ccco3)cc(C(F)(F)F)n2)n1` it is 7.61% (inactive).

`CCC(C)(C)c1ccc(Oc2ccc(NC(=O)COC(=O)C3=COCCO3)cc2)cc1`: the inhibition is 80.4% (active). The figure for `O=S(=O)(NCCc1csc(-c2ccccc2)n1)c1cccnc1` is 10.5% (inactive).

On to `CN1CCN(C2=NCCO2)CC1`, for which the inhibition was 2.43% (inactive). The figure for `CCOC(=O)c1[nH]c2c(c1-c1ccccc1)C(=O)CC(c1ccc(Cl)cc1)C2` (stereo not drawn) is 80.8% (active); for `COC(=O)CSc1nccc(-c2cccs2)n1` it is -10.9% (inactive). The figure for `C[C@H](NC(=O)c1nc[nH]c1C(=O)N[C@@H](C)C(=O)OC(C)(C)C)C(=O)OC(C)(C)C` is 1.44% (inactive); for `CCOC(=O)N/N=C1\CC(C)S(=O)(=O)c2ccc(Cl)cc21` (stereo not drawn) it is -26.8% (inactive); for `CC(C)(C)c1cc(P(=O)(c2ccccc2)c2ccccc2)ccc1O` it is 9.08% (inactive). Consider `Cc1ccc(S(=O)(=O)N2CCN(C(=O)COC(=O)c3c(C)noc3C)CC2)c(C)c1`, for which the inhibition is 8.26% (inactive). Consider `Cc1ccc2cc(/C=N/Nc3ccc(C(=O)O)cc3)c(Cl)nc2c1`, for which the inhibition was -19% (inactive). The value for `CC(=O)Nc1ccc(/C=N/Nc2ccc(C(=O)c3c(C)cc4ccccn34)cc2[N+](=O)[O-])cc1` was 17.2% (inactive).

For the molecule `Cc1ccc(S(=O)(=O)N(C)C)cc1NC(=O)c1n[nH]c(=O)c2ccccc12`, the inhibition is 2.56% (inactive). With `CCOC(=O)Cn1c(=O)oc2cc(S(=O)(=O)NCC3CCCO3)ccc21` (stereo not drawn), the inhibition is 22.5% (inactive). The value for `O=C(Nc1ccc(S(=O)(=O)Nc2nccs2)cc1)c1cc(-c2ccncc2)nc2ccccc12` was 7.48% (inactive); that for `Cc1ccc(NC(=O)Nc2cccc(C(F)(F)F)c2)nc1` was -25.1% (inactive); that for `CCN1CCC2(CC1)N=C(c1ccc(F)cc1)C(=S)N2C(=O)c1ccc(C)cc1` was 95.4% (active).

Turning to `Nc1ccc2nn(-c3ccc(Cl)cc3)nc2c1`, the inhibition is 30.4% (inactive).

In the case of `COc1ccc(-c2cc(C3CCN(c4ncccc4[N+](=O)[O-])CC3)[nH]n2)cc1`, the inhibition is 75.9% (active). The figure for `COc1ccc(CCNC(=O)c2ccco2)cc1` is 14.1% (inactive); for `Cc1ccc2[nH]c(=O)c(CC=C(Cl)Cl)c(C)c2c1` it is 52.8% (inactive). The value for `Cc1[nH]c2ccccc2c1C(=O)COC(=O)C(C)C` was 9.48% (inactive).

`CS(=O)(=O)c1sc(C(=O)NC(=S)Nc2ccc(OC(F)(F)F)cc2)c2c1C=CCC2`: the inhibition was -21.9% (inactive). With `CC(C)Cc1ccc(C(C)C(=N)N)cc1` (stereo not drawn), the inhibition was 4.47% (inactive). `O=C(CN1CCN(Cc2ccc(F)cc2Cl)C1=O)NCc1cccs1`: the inhibition is 5.73% (inactive). The value for `O=C(NCc1cccnc1)C(=O)Nc1nc(-c2ccccc2)cs1` was 16.9% (inactive); that for `CCN(CC(=O)Nc1cccc(S(N)(=O)=O)c1)Cc1nc2ccccc2c(=O)[nH]1` was -6.72% (inactive); that for `Clc1ccc(C[n+]2cc(-c3ccc(Cl)cc3)n3c2CCC3)cc1` was -2.43% (inactive). The value for `CCCOc1ccccc1C1CC(=O)Nc2cc3c(cc21)OCO3` (stereo not drawn) was 85.8% (active); that for `COc1cc(/C=N/Nc2nc3ccccc3s2)ccc1O` was 3.98% (inactive); that for `CCC(C(=O)OCC(=O)Nc1ccccc1-c1ccccc1)c1ccccc1` (stereo not drawn) was 6.12% (inactive). As to `CNC(=O)c1cccc2nc3ccccc3nc12`, the inhibition is -2.58% (inactive).

On to `COc1cc(C2C(C#N)=C(C)NC3=C2C(=O)CC(C)(C)C3)ccc1O` (stereo not drawn), for which the inhibition is 49.1% (inactive). The figure for `COc1cccc(Nc2nc(N)c([N+](=O)[O-])c(NCc3ccco3)n2)c1` is 38.9% (inactive); for `COc1ccc(CC(=O)Nc2ccc(-c3nnc(-c4ccc(C)cc4)o3)cc2)cc1` it is 83.6% (active).

In the case of `CCCc1nc(N2CCN(C)CC2)c2sc(=S)n(-c3ccccc3)c2n1`, the inhibition is 74.7% (active).

Consider `COc1ccc(-c2cc(C(F)(F)F)nc(S(C)(=O)=O)n2)cc1OC`, for which the inhibition was 109% (active). As for `Cc1c(C(=O)N(Cc2ccccc2)Cc2cccnc2)cnn1-c1ccc(F)cc1`, the inhibition is 0% (inactive). With `NS(=O)(=O)c1ccc(NC2=CC(c3ccc(F)cc3)N(c3ccc(S(N)(=O)=O)cc3)C2=O)cc1` (stereo not drawn), the inhibition was -15.2% (inactive). The figure for `O=[N+]([O-])c1cccc(Nc2c3ccccc3nc3ccccc23)c1` is 47.9% (inactive); for `CCOc1ccc(S(=O)(=O)NCCSc2ccccc2)cc1` it is 95.6% (active); for `CC(C)(C)n1nnnc1C(c1ccc(F)cc1)N1CCN(Cc2ccc3c(c2)OCO3)CC1` (stereo not drawn) it is 16.3% (inactive). The figure for `Cc1ccc(F)cc1NC(=O)N1CCCN(c2ccc(C(F)(F)F)cn2)CC1` is 1.83% (inactive); for `CCOC(=O)N1CCN(CC(=O)Nc2cc(C)nn2-c2nc3ccccc3s2)CC1` it is -20.6% (inactive); for `O=C(O)COCC(=O)NCc1csc2ccc(Cl)cc12` it is 1.58% (inactive). Consider `COc1ccc(Cn2cccc(NC(=O)Nc3ccc(C#N)cc3)c2=O)cc1`, for which the inhibition is 62.7% (inactive). `COc1cccc(CC(=O)Nc2ccc(-c3csc(C)n3)cc2)c1`: the inhibition is 7.07% (inactive). As for `CC(=O)c1ccc(NC(=O)Nc2ccc([N+](=O)[O-])cc2C)cc1`, the inhibition is 51.8% (inactive).

Consider `O=C(c1ccc(Cl)c([N+](=O)[O-])c1)N1CCN(c2ccccc2)CC1`, for which the inhibition is -20.4% (inactive). On to `O=C(/C=C/Sc1ncn[nH]1)c1ccc(Cl)cc1`, for which the inhibition was 105% (active). For the molecule `Cc1ccc(-n2ncc3c(=O)n(-c4ccc(C)c(C)c4)c(-c4ccco4)nc32)cc1`, the inhibition was 37.9% (inactive). The value for `O=C(COC(=O)/C=C/c1ccc2c(c1)OCO2)NC1CCS(=O)(=O)C1` (stereo not drawn) was 17.7% (inactive). Turning to `CC(=O)NCc1ccc(S(=O)(=O)NC2CCN(Cc3ccccc3)CC2)cc1`, the inhibition is -10.7% (inactive). The figure for `O=C(Nc1nc2c(F)cc(F)cc2s1)C1COc2ccccc2O1` (stereo not drawn) is 17.5% (inactive).

On to `Cc1[nH]n(-c2ccccc2)c(=O)c1/C=N/NC(=O)c1ccoc1C`, for which the inhibition was 51.5% (inactive).

As to `Cc1nn(Cc2ccc(Cl)cc2)c(Cl)c1/C=N/NC(=O)CNc1ccccc1F`, the inhibition was 96.1% (active).

Take `NC(=O)COc1ccc(NC(=O)c2ccccc2-c2ccccc2)cc1`: the inhibition was 6.67% (inactive). The figure for `COc1ccc(Cn2c(C)c(C)c(C#N)c2NC(=O)Nc2ccc(F)cc2)cc1` is 94.3% (active). The figure for `Cc1ccccc1CSc1nnc(CCCCCNC(=O)OC(C)(C)C)o1` is 12.7% (inactive); for `O=C1N(c2ccccc2)C(=Nc2ccccc2)SC12CC2` it is -17.1% (inactive); for `Cc1ccc(-c2noc(CSc3nnc(-c4cccs4)n3C)n2)cc1` it is -8.68% (inactive). The value for `Cc1cccc(N2CCN(Cc3nc(C4CC4)no3)CC2)n1` was -7.46% (inactive); that for `Cc1nc2ccccc2cc1OCc1ccc(F)cc1` was 74.8% (active).

With `O=C1N=C(N2CCc3ccccc3C2)S/C1=C\c1ccc(O)cc1`, the inhibition was -2.8% (inactive). For `Cc1ccc(-c2csc(NC(=O)Cn3[nH]c(=O)c4ccccc4c3=O)n2)cc1`, the inhibition is 80% (active). The figure for `FC(F)(F)c1nnc2ccc(N3CCN(c4ccccc4)CC3)nn12` is 49.9% (inactive).
